The values that follow come from PubChem BioAssay.

The test system of assay [1] is Wnt5a (protein binding on small-molecule microarray). The assay can be described thus: small molecules binding Wnt5a protein – biophysical, small-molecule microarray, 635/667 nm fluorescence, primary screen (AID 1142).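 Further: fluorescence read at 667 nm with signal to noise per printed feature.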 The following applies: 635 nm fluorescence, higher = more signal.
Assay [2] is described as follows: ATP-based viability of Huh7 replicon cells – cell-based, CellTiter-Glo luminescence, basal, 48 h, cytotoxicity control for HCV replication inhibitor project, primary screen (AID 1143).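 Further: Huh7 hepatoma cells carrying a hepatitis C replication reporter with no stimulus; test concentration not given here.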 The following applies: higher = more signal, called active from +8 up or from −8 down. (Replicon systems follow genome replication, usually without infectious particles.)
The nature of assay [3]: Pseudomonas biofilm growth suppression – PAO1 strain, BacTiter-Glo luminescence, LB-PBS, primary screen (AID 1144). The note with it: P. aeruginosa PAO1 biofilm, 12 h, higher = more signal.
A short description of assay [4]: basal CRE-LacZ reporter activity in PC12 – cell-based, unstimulated, primary screen (AID 1145). The note with it: no forskolin, luminescence, 4.5 h, higher = more signal, called active from +8 up or from −8 down.
Assay [5] in a line: forskolin-driven CRE-LacZ activity in PC12 – cell-based, CRE-LacZ reporter, forskolin-stimulated, primary screen (AID 1146).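 Further: PC12 cells with 6xCRE LacZ reporter stimulated by forskolin 10 µM; beta-galactosidase reporter signal reflecting CREB driven transcription.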 The note with it: luminescence, 4.5 h, higher = more signal, called active from +8 up or from −8 down.
Assay [6] concerns the target Streptavidin (Streptomyces avidinii) (UniProt P22629). As to the kind of experiment: compounds binding control protein streptavidin – biophysical, small-molecule microarray, 635/667 nm fluorescence, artefact control for SMM compound annotation, primary screen (AID 1147).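 Further: signal reflects streptavidin binding to arrayed compounds as a control protein.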 The note with it: higher = more signal.
Assay [7] is described as follows: probe aInhba binding on compound microarray – biochemical, small-molecule microarray, 635/667 nm fluorescence, primary screen (AID 1148).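 Further: score merges 667nm spot fluorescence with signal-to-noise for antibody binding to printed compounds.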 The note with it: higher = more signal.
Assay [8] deals with Torsin-1A (Homo sapiens) (UniProt O14656). The assay can be described thus: TOR1A wild-type binding on microarray – cell lysate, small-molecule microarray, lysate, 635/667 nm, primary screen (AID 1149). The following applies: COS7 hTOR1A-WT lysate, 635 nm fluorescence, higher = more signal.
Assay [9] shares this target. The assay can be described thus: torsin A mutant lysate binding on microarrays – cell lysate, small-molecule microarray, COS7 lysate, 635/667 nm fluorescence, primary screen (AID 1150).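 Further: score pools 667 nm emission and signal to noise measuring lysate protein binding.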 The following applies: COS7 hTOR1A mutant lysate, 635 nm fluorescence, higher = more signal.
The subject of assay [10] is Sonic hedgehog protein (Shh). As to the kind of experiment: Sonic hedgehog microarray binding compounds – biochemical, small-molecule microarray, 635/667 nm fluorescence, primary screen (AID 1151).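 Further: Shh protein binding to compounds spotted on small-molecule microarray slides; score combines spot fluorescence intensity with signal-to-noise across triplicate slides.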 The note with it: 635 nm fluorescence, higher = more signal.

The source made the active and inactive calls. Unless noted, how the calls were made is not given here.

Streptavidin (Streptomyces avidinii), sequence (P22629 whole entry, looked up): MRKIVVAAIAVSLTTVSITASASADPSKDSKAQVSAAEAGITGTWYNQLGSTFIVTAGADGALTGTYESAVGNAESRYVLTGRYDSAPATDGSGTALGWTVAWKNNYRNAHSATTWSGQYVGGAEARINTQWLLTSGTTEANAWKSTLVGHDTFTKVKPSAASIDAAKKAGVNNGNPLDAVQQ
Torsin-1A (Homo sapiens), sequence (O14656 whole entry, looked up): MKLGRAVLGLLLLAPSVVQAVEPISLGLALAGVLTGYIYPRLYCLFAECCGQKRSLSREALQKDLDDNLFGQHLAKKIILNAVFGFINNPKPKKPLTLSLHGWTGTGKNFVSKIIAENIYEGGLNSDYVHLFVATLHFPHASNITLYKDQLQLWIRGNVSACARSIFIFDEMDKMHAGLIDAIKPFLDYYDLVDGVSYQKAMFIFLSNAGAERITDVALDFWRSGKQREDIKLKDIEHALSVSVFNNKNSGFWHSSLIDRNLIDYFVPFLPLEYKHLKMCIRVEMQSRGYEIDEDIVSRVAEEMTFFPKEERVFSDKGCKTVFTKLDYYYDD

With `C[N+](C)(C)CCCC[C@@H]1NC(=O)[C@@H]2C[C@H](C(=O)NCCCCCCNC(=O)CS)[C@H](c3ccc(O)cc3)N2C1=O`, the composite z-score is -0.387 in assay [1]; 0.553 in assay [6]; -0.0963 in [7]; 0.296 in assay [8]; 0.461 in assay [9]; 0.586 in assay [10]. Further, the z-score in [2] was -0.195 (inactive); in assay [3], -0.421 (inactive); in assay [4] it was 0.0165 (inactive); in [5] it was 1.45 (inactive).
Turning to `O=C1C2C=CC(C(O)c3c(F)cccc3Cl)N(Nc3ccccc3F)C2C(=O)N1c1ccccc1` (stereo not given), the composite z-score in [1] is 0.185; in assay [6], 0.396; in assay [7] it was 0.143; in assay [8], 0.0354; in assay [9], 0.301; in assay [10], -0.356. Moreover, the z-score in assay [2] is 1.04 (inactive); in assay [3], -0.563 (inactive); in [4], 0.243 (inactive); in assay [5] it was -0.0389 (inactive).
Turning to `CCCCC(=C=CC[C@H](O)c1cccc(OCCO)c1)C[C@H](O)c1ccccn1`, the composite z-score in assay [1] is 0.11; in [6], 0.329; in assay [7], -0.101; in assay [8], 0.147; in [9] it was 0.704; in assay [10] it was 0.577. The z-score is -2.42 (inactive) in assay [2], -0.478 (inactive) in assay [3], 0.685 (inactive) in assay [4] and -0.738 (inactive) in assay [5].
Consider `CCCCC(=C=CC[C@@H](O)c1cccc(OCCO)c1)C[C@@H](O)c1ccccn1`, for which the composite z-score in [1] is 0.252; in assay [6], 1.5; in assay [7], -0.0331; in [8], 1.67; in assay [9], 0.416; in [10], 1.86. Moreover, the z-score was -0.19 (inactive) in assay [2], -1.15 (inactive) in assay [3], -0.102 (inactive) in assay [4] and 0.786 (inactive) in assay [5].
In the case of `CO[C@H]1O[C@H](CO)[C@@H](OC(=O)Nc2ccccc2)[C@@H]2OC(=O)[C@@H](Cc3ccc4ccccc4c3)C/C=C/C[C@H](Cc3ccc4ccccc4c3)C(=O)O[C@@H]12`, the composite z-score is 0.49 in assay [1]; 0.31 in assay [6]; -0.0494 in assay [7]; 0.643 in [8]; 1.87 in assay [9]; 0.662 in assay [10]. The z-score is -3.61 (inactive) in assay [2], -1.4 (inactive) in assay [3], 0.502 (inactive) in assay [4] and -0.757 (inactive) in assay [5].
`CC(=CC1CCCCC1)[C@@H](NC(=O)c1cccnc1)c1ccc(-c2ccccc2)cc1`: the composite z-score was -0.444 in assay [1]; 0.0816 in assay [6]; -0.0986 in assay [7]; -0.77 in assay [8]; -0.278 in assay [9]; -0.683 in [10]. Also, the z-score was -2.65 (inactive) in assay [2], 0.477 (inactive) in [3], 1.34 (inactive) in assay [4] and 1.24 (inactive) in assay [5].
On to `COCCCNC(=O)[C@@]1(Sc2ccc(C)cc2)CC(=O)N(Cc2ccccc2Cl)[C@@H]1c1ccc(CO)cc1`, for which the composite z-score is 0.349 in assay [1]; 0.584 in assay [6]; -0.0331 in assay [7]; 0.607 in assay [8]; 0.582 in assay [9]; 2.02 in assay [10]. Further, the z-score in [2] was -4.58 (inactive); in assay [3], -0.915 (inactive); in [4] it was -0.374 (inactive); in assay [5], 1.09 (inactive).
For `C=CC[C@]1(C(=O)NCc2ccccc2)N=C(c2ccc(OCCCO)cc2)O[C@H]1c1ccccc1CN=[N+]=[N-]`, the composite z-score in assay [1] is 0.625; in assay [6] it was 0.866; in assay [7], 0.682; in assay [8], -0.221; in assay [9], 0.631; in assay [10] it was -0.251. Further, the z-score was -3.52 (inactive) in [2], -0.728 (inactive) in [3], 0.857 (inactive) in assay [4] and -0.116 (inactive) in assay [5].
For `Cc1ccc(C2C3C(=O)CC4C(=O)N(c5ccccc5)C(=O)C4C3CN2S(=O)(=O)c2ccc(C)cc2)cc1` (stereo not given), the composite z-score in [1] came out at 0.731; in [6] it was 0.525; in assay [7], 0.255; in [8] it was 0.0484; in assay [9], 0.392; in [10], 0.205. In addition, the z-score in [2] was -0.966 (inactive); in [3], 0.538 (inactive); in assay [4] it was -0.826 (inactive); in assay [5] it was -0.743 (inactive).
As to `CC1CC/C=C\[C@H]2OC34C=CCN(c5ccc6ccccc6c5)C(=O)[C@H]3N(CCO)C(=O)[C@@H]4C2C(=O)O1` (stereo not given in full), the composite z-score in assay [1] was 0.451; in assay [6], -0.818; in assay [7] it was 0.0301; in [8], -1.34; in assay [9], 0.652; in assay [10] it was 0.0032. In addition, the z-score was -0.929 (inactive) in assay [2], 0.282 (inactive) in [3], -0.35 (inactive) in assay [4] and 0.289 (inactive) in assay [5].
Consider `COc1ccc([Si](C)(C)[C@H]2[C@H](CCO)O[C@@]3(C(=O)N(Cc4ccccc4)c4ccc(N5CCCCC5=O)cc43)[C@@H]2C)cc1`, for which the composite z-score in assay [1] is 0.116; in [6] it was 0.381; in assay [7], -0.118; in [8] it was 0.23; in [9], 1.67; in [10], 0.929. Further, the z-score was -7.68 (inactive) in assay [2], -1.98 (inactive) in assay [3], 4.22 (inactive) in assay [4] and -1.16 (inactive) in assay [5].
Take `CC[C@@H]1C=C(C(=O)O)[C@H](c2cccc3ccccc23)N1S(=O)(=O)c1ccc(C)cc1`: the composite z-score was 0.0605 in [1]; 0.985 in [6]; -0.128 in assay [7]; 0.224 in assay [8]; 0.331 in assay [9]; -0.173 in assay [10]. Moreover, the z-score in assay [2] was -0.0086 (inactive); in [3] it was 0.235 (inactive); in assay [4], -0.723 (inactive); in assay [5], 0.754 (inactive).
Consider `C=CCN1C(=O)[C@]2(O[C@H](CCO)[C@@H]([Si](C)(C)c3ccc(OC)cc3)[C@@H]2C)c2cc(N(C=O)c3ccccc3)ccc21`, for which the composite z-score in [1] was -0.223; in [6], 0.0699; in assay [7], -0.082; in assay [8], -0.376; in assay [9] it was 0.0507; in assay [10], 0.572. Besides, the z-score in [2] was -7.67 (inactive); in assay [3], -0.2 (inactive); in [4] it was 32.2 (active); in assay [5], -3.14 (inactive).
Regarding `CC(c1ccccc1)C(O)C1C=CC2C(=O)N(c3ccccc3)C(=O)C2N1Nc1ccccc1` (stereo not given), the composite z-score in assay [1] was found to be 0.821; in assay [6], 1.67; in assay [7], 0.0906; in [8], 0.524; in assay [9] it was 1.07; in [10], 0.843. Moreover, the z-score in assay [2] is -3.13 (inactive); in [3], -0.626 (inactive); in [4] it was 0.246 (inactive); in [5], 0.379 (inactive).
